# Reference: paper PMC7862700, “An all-to-all approach to the identification of sequence-specific readers for epigenetic DNA modifications on cytosine”
# Legend:
# Test in all cases: DAPPL (digital affinity profiling via proximity ligation, sequencing); 10 mM Tris-HCl pH 7.5, 50 mM NaCl, 1 mM DTT, 4% glycerol, room temperature, 30 min; GST-TFs on glutathione beads, 16-mer random dsDNA library, 0.1% formaldehyde crosslink after washing; high values mean tight binding
# FLI1 = biological target: T1, FLI1 (Homo sapiens, UniProt Q01543 1-452); details: protein: recombinant; tags: N-terminal GST; dsDNA, one strand shown
# T1 sequence: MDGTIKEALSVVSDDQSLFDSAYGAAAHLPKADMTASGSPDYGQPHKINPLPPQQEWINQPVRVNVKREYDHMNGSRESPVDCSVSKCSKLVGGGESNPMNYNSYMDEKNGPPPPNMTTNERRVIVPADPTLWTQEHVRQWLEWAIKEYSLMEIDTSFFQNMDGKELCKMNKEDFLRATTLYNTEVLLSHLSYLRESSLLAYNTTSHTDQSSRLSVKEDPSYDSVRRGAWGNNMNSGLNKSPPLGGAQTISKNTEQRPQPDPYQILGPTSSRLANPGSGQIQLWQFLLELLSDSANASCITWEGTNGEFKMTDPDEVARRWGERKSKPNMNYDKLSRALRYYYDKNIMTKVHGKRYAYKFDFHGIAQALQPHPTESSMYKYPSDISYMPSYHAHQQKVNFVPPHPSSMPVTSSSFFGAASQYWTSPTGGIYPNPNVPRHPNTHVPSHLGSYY
# Outline: (§1)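 A tag-only sample was pooled with DNA-barcoded human transcription factors that had been expressed in yeast as GST fusions and captured on glutathione beads. The pools were incubated for 30 min at room temperature with 200 nmole of a random double-stranded 16-mer DNA library in Tris/NaCl/DTT/glycerol buffer, then washed, crosslinked with 0.1% formaldehyde, proximity-ligated (BsaI/T4 ligase, 1 h, 37 °C), PCR-amplified and sequenced on an Illumina NextSeq500. Binding signal is each hexamer's read frequency for a factor divided by its frequency for the tag-only sample.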
# ELK1 = biological target: T2, ELK1 (Homo sapiens, UniProt P19419 1-428); details: protein: recombinant; tags: N-terminal GST; dsDNA, one strand shown
# T2 sequence: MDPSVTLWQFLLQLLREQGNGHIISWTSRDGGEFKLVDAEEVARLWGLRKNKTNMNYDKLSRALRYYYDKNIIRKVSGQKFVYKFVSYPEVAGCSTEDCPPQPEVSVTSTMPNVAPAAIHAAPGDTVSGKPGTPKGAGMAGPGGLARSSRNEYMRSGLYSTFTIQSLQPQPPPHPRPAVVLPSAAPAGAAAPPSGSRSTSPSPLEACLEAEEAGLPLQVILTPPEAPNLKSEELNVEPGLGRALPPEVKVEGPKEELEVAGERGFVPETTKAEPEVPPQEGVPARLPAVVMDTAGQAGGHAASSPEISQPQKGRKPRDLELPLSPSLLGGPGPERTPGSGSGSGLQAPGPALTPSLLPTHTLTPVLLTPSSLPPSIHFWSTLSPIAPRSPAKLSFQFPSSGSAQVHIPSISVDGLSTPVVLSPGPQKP
# Outline: as §1
# GABPA = biological target: T3, GABPA (Homo sapiens, UniProt Q06546 1-454); details: protein: recombinant; tags: N-terminal GST; dsDNA, one strand shown
# T3 sequence: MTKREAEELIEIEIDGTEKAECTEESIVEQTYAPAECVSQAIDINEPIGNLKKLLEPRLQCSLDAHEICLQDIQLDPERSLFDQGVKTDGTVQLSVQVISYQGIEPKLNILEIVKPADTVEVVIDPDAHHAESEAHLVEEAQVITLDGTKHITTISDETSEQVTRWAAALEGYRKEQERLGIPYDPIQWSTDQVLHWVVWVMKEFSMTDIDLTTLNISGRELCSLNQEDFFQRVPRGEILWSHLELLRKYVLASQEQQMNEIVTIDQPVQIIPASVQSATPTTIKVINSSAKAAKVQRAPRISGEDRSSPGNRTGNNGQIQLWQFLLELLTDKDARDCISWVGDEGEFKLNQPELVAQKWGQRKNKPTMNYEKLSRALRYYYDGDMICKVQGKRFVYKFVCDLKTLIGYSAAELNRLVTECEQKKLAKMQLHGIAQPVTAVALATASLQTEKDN
# Outline: as §1
# ERG = biological target: T4, ERG (Homo sapiens, UniProt P11308 1-479); details: protein: recombinant; tags: N-terminal GST; dsDNA, one strand shown
# T4 sequence: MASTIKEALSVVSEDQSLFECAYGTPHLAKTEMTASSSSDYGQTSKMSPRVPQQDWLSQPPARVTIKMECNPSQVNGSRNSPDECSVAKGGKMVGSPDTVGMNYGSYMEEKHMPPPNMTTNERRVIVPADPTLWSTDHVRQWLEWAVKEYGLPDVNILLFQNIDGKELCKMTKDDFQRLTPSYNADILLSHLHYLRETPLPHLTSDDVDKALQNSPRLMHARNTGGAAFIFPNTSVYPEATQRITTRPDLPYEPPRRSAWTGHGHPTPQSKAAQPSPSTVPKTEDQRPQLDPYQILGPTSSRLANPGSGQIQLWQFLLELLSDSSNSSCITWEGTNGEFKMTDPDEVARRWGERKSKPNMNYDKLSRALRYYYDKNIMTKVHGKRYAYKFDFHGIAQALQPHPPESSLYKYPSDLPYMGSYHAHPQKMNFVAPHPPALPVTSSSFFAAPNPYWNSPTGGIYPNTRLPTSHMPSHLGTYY
# Outline: as §1
# ELF1 = ELF1 (Homo sapiens, UniProt P32519 1-619); details: protein: recombinant; tags: N-terminal GST; dsDNA, one strand shown
# Outline: as §1
# EHF = biological target: T5, EHF (Homo sapiens, UniProt Q9NZC4 1-300); details: protein: recombinant; tags: N-terminal GST; dsDNA, one strand shown
# T5 sequence: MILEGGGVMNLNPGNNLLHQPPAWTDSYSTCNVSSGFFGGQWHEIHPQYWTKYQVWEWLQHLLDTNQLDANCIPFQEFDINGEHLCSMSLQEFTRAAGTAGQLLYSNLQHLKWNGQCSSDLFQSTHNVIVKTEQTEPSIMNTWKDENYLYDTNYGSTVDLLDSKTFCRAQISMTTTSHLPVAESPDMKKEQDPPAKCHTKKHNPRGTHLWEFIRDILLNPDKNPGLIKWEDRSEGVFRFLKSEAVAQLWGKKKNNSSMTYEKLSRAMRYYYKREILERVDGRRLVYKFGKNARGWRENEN
# Outline: as §1
# SPI1 = SPI1 (Homo sapiens, UniProt P17947 1-270); details: protein: recombinant; tags: N-terminal GST; dsDNA, one strand shown
# Outline: as §1
# SPIB = SPIB (Homo sapiens, UniProt Q01892 1-262); details: protein: recombinant; tags: N-terminal GST; dsDNA, one strand shown
# Outline: as §1
# ELK3 = biological target: T6, ELK3 (Homo sapiens, UniProt P41970 1-407); details: protein: recombinant; tags: N-terminal GST; dsDNA, one strand shown
# T6 sequence: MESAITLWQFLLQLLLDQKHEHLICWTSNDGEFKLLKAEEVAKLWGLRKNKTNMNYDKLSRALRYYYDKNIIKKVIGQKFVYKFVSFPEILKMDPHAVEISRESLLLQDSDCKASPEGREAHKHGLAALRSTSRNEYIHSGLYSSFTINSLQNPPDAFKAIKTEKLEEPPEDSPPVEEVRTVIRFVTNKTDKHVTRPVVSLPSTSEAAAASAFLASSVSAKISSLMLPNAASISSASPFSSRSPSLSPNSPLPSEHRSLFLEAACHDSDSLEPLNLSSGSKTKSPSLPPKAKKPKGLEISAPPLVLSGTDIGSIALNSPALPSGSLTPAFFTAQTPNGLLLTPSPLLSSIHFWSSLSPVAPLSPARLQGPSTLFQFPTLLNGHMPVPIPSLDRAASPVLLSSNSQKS
# Outline: as §1
# FEV = biological target: T7, FEV (Homo sapiens, UniProt Q99581 1-238); details: protein: recombinant; tags: N-terminal GST; dsDNA, one strand shown
# T7 sequence: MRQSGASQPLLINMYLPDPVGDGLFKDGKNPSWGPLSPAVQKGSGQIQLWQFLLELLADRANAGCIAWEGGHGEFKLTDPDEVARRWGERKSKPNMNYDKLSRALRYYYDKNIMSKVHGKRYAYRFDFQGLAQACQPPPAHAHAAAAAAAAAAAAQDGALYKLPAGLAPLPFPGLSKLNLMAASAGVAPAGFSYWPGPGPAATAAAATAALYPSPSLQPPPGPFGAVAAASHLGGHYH
# Outline: as §1
# ETV5 = ETV5 (Homo sapiens, UniProt P41161 1-510); details: protein: recombinant; tags: N-terminal GST; dsDNA, one strand shown
# Outline: as §1
# HSF1 = HSF1 (Homo sapiens, UniProt Q00613 1-529); details: protein: recombinant; tags: N-terminal GST; chain copies: 3; dsDNA, one strand shown
# Outline: as §1
# SPIC = biological target: T8, SPIC (Homo sapiens, UniProt Q8N5J4 1-248); details: protein: recombinant; tags: N-terminal GST; dsDNA, one strand shown
# T8 sequence: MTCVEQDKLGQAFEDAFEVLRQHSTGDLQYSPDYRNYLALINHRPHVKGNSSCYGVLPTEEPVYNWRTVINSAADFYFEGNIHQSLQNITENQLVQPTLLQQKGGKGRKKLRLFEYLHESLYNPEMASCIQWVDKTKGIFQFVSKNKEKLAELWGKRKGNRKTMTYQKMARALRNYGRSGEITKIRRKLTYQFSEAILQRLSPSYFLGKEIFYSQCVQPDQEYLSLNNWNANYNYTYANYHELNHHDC
# Outline: as §1
# ELF4 = ELF4 (Homo sapiens, UniProt Q99607 1-663); details: protein: recombinant; tags: N-terminal GST; dsDNA, one strand shown
# Outline: as §1
# ELK4 = biological target: T9, ELK4 (Homo sapiens, UniProt P28324-2 1-405); details: protein: recombinant; tags: N-terminal GST; dsDNA, one strand shown
# T9 sequence: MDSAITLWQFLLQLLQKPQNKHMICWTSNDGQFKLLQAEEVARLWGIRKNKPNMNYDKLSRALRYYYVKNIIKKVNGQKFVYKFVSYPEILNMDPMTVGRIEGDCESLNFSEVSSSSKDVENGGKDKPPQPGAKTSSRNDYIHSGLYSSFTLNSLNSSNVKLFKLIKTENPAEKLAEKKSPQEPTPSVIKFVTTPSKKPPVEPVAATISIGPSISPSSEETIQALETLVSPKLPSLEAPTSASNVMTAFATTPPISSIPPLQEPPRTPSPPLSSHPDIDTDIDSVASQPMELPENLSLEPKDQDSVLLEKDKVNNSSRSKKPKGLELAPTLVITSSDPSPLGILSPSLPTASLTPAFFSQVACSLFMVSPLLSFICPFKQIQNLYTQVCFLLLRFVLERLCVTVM
# Outline: as §1
# ETV2 = biological target: T10, ETV2 (Homo sapiens, UniProt O00321 1-342); details: protein: recombinant; tags: N-terminal GST; dsDNA, one strand shown
# T10 sequence: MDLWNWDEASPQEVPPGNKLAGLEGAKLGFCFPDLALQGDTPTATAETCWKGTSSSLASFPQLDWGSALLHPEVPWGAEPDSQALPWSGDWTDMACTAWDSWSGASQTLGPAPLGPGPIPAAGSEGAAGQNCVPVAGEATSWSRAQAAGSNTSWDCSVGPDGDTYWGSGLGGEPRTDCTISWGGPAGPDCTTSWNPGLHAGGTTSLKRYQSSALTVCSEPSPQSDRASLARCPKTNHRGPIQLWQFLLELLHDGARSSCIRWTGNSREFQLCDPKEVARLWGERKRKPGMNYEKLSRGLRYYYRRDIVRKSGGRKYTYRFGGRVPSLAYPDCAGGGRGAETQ
# Outline: as §1
# ELF3 = biological target: T11, ELF3 (Homo sapiens, UniProt P78545 1-371); details: protein: recombinant; tags: N-terminal GST; dsDNA, one strand shown
# T11 sequence: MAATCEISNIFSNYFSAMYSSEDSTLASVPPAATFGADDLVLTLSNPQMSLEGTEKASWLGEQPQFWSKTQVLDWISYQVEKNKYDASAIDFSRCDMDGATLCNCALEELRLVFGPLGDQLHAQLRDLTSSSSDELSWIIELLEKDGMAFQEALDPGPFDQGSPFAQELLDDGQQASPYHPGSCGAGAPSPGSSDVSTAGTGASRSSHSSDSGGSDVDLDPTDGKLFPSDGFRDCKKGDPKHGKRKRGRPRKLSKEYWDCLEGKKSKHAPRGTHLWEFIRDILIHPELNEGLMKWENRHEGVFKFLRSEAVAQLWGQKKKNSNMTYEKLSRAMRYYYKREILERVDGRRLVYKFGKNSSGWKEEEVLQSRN
# Outline: as §1
# CRX = CRX (Homo sapiens, UniProt O43186 1-299); details: protein: recombinant; tags: N-terminal GST; dsDNA, one strand shown
# Outline: as §1
# ETV1 = ETV1 (Homo sapiens, UniProt P50549 1-477); details: protein: recombinant; tags: N-terminal GST; dsDNA, one strand shown
# Outline: as §1
# Sequence of ETV1 (P50549 whole entry): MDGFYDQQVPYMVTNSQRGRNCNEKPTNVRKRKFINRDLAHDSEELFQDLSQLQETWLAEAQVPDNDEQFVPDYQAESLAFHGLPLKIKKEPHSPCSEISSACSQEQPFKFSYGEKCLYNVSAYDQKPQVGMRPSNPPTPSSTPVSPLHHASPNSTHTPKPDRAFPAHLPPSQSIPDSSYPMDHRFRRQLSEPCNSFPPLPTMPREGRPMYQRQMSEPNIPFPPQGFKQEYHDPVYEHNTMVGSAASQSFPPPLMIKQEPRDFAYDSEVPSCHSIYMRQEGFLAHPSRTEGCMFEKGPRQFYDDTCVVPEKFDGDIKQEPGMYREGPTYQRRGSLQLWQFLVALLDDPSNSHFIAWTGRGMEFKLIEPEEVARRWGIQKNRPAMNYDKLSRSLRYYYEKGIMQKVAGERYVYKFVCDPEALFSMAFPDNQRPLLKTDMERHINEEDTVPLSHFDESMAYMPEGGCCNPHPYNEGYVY
# Sequence of ELF4 (Q99607 whole entry): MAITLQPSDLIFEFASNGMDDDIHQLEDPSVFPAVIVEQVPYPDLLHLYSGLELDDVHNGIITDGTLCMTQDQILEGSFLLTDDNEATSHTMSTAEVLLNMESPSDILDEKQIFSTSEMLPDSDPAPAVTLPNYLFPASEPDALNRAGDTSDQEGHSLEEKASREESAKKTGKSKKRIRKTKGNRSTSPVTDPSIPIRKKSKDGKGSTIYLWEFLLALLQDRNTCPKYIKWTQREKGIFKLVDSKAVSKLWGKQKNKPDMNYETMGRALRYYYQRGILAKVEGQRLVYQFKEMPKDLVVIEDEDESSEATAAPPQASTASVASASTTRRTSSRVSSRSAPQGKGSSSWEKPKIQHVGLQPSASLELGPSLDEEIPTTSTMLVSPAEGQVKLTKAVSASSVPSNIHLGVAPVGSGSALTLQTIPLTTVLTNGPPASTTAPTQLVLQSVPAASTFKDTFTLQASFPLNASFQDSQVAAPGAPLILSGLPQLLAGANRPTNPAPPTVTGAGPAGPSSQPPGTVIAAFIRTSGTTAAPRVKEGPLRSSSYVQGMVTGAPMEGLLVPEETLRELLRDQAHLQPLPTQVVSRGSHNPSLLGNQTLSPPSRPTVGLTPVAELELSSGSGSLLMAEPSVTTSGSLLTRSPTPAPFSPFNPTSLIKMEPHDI
# Sequence of CRX (O43186 whole entry): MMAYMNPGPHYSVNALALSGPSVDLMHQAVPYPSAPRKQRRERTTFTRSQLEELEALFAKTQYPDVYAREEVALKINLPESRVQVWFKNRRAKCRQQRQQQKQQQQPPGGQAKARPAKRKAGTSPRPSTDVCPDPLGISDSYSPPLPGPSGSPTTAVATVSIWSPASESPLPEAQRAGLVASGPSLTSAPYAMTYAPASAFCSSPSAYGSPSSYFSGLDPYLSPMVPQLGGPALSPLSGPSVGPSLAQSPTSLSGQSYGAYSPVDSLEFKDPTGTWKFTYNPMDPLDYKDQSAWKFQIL
# Sequence of ETV5 (P41161 whole entry): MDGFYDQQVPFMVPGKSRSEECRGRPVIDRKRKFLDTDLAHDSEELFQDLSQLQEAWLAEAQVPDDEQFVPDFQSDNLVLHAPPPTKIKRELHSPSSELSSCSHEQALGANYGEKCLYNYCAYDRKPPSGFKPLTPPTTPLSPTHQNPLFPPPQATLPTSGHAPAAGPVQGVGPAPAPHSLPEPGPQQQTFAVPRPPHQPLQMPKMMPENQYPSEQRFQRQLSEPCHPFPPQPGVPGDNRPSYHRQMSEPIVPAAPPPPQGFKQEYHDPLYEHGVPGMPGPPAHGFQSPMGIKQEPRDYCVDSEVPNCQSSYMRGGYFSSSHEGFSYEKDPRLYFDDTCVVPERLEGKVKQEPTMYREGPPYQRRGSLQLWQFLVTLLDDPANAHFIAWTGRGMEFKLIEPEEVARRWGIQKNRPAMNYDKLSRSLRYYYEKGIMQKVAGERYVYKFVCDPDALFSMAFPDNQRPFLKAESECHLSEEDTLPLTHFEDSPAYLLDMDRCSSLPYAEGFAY
# Sequence of HSF1 (Q00613 whole entry): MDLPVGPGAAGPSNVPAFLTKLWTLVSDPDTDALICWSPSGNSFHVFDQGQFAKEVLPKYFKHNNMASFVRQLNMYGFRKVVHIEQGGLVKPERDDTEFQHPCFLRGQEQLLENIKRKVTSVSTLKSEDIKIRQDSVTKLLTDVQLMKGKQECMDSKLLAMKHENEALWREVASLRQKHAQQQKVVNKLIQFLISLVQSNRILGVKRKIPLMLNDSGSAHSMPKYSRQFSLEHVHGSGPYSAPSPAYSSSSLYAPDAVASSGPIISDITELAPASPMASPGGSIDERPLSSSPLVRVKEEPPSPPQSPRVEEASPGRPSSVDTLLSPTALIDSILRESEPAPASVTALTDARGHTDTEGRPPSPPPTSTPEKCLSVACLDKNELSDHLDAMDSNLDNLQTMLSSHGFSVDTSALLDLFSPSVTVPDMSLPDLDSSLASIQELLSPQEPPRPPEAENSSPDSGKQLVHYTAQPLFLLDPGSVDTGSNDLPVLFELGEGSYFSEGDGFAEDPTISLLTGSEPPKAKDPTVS
# Sequence of SPIB (Q01892 whole entry): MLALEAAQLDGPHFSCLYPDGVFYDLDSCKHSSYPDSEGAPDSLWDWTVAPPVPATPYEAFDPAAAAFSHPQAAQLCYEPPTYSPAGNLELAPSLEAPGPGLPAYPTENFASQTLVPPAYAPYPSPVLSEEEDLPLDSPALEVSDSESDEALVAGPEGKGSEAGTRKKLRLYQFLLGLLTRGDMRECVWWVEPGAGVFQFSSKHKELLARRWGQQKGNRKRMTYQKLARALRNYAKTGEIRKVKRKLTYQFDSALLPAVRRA
# Sequence of ELF1 (P32519 whole entry): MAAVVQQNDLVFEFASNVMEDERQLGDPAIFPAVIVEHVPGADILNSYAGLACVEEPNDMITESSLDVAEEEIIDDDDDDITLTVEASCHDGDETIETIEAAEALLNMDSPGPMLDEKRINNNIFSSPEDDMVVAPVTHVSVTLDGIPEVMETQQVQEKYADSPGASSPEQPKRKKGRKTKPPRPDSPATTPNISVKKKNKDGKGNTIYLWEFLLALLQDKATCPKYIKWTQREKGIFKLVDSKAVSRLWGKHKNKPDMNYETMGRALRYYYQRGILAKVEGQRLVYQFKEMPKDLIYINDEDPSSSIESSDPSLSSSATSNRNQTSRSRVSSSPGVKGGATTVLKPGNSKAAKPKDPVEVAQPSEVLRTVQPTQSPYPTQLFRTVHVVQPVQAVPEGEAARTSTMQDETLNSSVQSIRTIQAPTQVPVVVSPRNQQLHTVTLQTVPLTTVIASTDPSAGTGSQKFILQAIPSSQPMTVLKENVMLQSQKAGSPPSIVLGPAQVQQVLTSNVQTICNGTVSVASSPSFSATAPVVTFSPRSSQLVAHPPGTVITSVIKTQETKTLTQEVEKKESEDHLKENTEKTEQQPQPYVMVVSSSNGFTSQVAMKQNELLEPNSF
sequence,measurement,setting,value
TATATC,binding signal,FLI1,"1.6 fold enrichment (6-mer frequency, TF over GST control)"
same,binding signal,ELK1,"1.62 fold enrichment (6-mer frequency, TF over GST control)"
same,binding signal,GABPA,"1.55 fold enrichment (6-mer frequency, TF over GST control)"
same,binding signal,ERG,"1.48 fold enrichment (6-mer frequency, TF over GST control)"
same,binding signal,ELF1,"1.58 fold enrichment (6-mer frequency, TF over GST control)"
same,binding signal,EHF,"1.59 fold enrichment (6-mer frequency, TF over GST control)"
same,binding signal,SPI1,"1.54 fold enrichment (6-mer frequency, TF over GST control)"
same,binding signal,SPIB,"1.67 fold enrichment (6-mer frequency, TF over GST control)"
same,binding signal,ELK3,"1.42 fold enrichment (6-mer frequency, TF over GST control)"
same,binding signal,FEV,"1.58 fold enrichment (6-mer frequency, TF over GST control)"
same,binding signal,ETV5,"1.6 fold enrichment (6-mer frequency, TF over GST control)"
same,binding signal,HSF1,"1.33 fold enrichment (6-mer frequency, TF over GST control)"
same,binding signal,SPIC,"1.67 fold enrichment (6-mer frequency, TF over GST control)"
same,binding signal,ELF4,"1.58 fold enrichment (6-mer frequency, TF over GST control)"
same,binding signal,ELK4,"1.53 fold enrichment (6-mer frequency, TF over GST control)"
same,binding signal,ETV2,"1.54 fold enrichment (6-mer frequency, TF over GST control)"
same,binding signal,ELF3,"1.36 fold enrichment (6-mer frequency, TF over GST control)"
same,binding signal,CRX,"1.67 fold enrichment (6-mer frequency, TF over GST control)"
same,binding signal,ETV1,"1.54 fold enrichment (6-mer frequency, TF over GST control)"
